Source: PubChem (National Center for Advancing Translational Sciences (NCATS))
MARV entry inh: blocks Marburg virus binding to or entry into cells. Marburg virus pseudotyped entry inhibition, cell reporter. Potency, µM (highest dose often 37.8 µM), most hits filed as inhibitors. 300,000 tested, 1.8% active; calls by dose curve; tested in HEK293 cells
LASV entry inh: blocks Lassa virus binding to or entry into cells; Potency, µM (top dose mostly 37.9 µM), hits mostly inhibitors; Lassa virus pseudotype entry inhibition, cell reporter; 300,000 tested, 1.2% active; calls by dose curve; tested in HEK293 cells; also: nearly all actives have a fitted effect of over 50% in size
FMDV antiviral: antivirals against foot and mouth disease virus | FMDV antiviral cell-based qHTS | Potency, µM (series often up to 57.9 µM), actives largely listed as inhibitors | 410,000 tested, 1.2% active | AID 1159524; calls by dose curve; tested in HEK293T cells; also: read-out not given here; nearly all actives have a fitted effect of over 45% in size
HCV inh: HCV inhibition; AID 651820; Potency, µM (titrated, usually from 41.8 µM), usual class: inhibitors; Huh7.5.1 HCVcc-Cre infection, luciferase reporter, 44 h; 340,000 tested, 3.4% active; active = well fitted inhibition curve with a large enough effect; inconclusive = small, poorly fitted or top-dose-only effect, or another doubt; inactive = no such curve, though single readings can be large or run the other way
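After 44 h co-culture of compound, cells and HCVcc-Cre (~0.5 moi), substrate is added for 15 min at room temperature and luciferase measured over 15 sec. Cells were seeded at 1,000/well and pre-cultured 4 h.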
SARS PLpro yeast: SARS-CoV PLP inhibition in yeast; S. cerevisiae expressing SARS-CoV PLpro, growth rescue; Potency, µM (doses to about 32.9 µM), hits mostly activators; 330,000 tested, 0.19% active; calls by dose curve; also: nearly all actives have a fitted effect of over 55% in size
HCMV antiviral: human cytomegalovirus inhibition; HFF cells, HCMV-luciferase reporter, 72 h; active compounds read low; activity change, negative = inhibition, % at 57.5 µM; 410,000 tested, 4.5% active; AID 1259415; in the data active = activity change below about -60%; inconclusive = no clear call, values can overlap the other calls; inactive = above about -39%
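After 16 h attachment at 37C, HFF cells received test compound and HCMV-luciferase (1 PFU/cell); reporter luminescence read 72 h later, data normalized against buffer-only and known inhibitor Salinomycin.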
Numbers stand for hits; . = inactive; ? = inconclusive; / = no result shown. The list is not random: actives were taken first. Their share in the collection is about 8%.

SMILES	MARV entry inh	LASV entry inh	FMDV antiviral	HCV inh	SARS PLpro yeast	HCMV antiviral
O=c1c2ccccc2oc2ccc(-c3ccc4cc[nH]c4c3)cc12	/	/	.	15.8µM	.	/
Cc1cccc2c1nc(-c1ccccc1)n1nnnc21	.	.	.	.	.	-60
Cc1ccccc1OCC(=O)Nc1ccc(S(=O)(=O)N(Cc2ccccc2)c2ccccc2)cc1	?	.	.	/	/	.
CCOc1cccc(C(=O)Nc2ccccc2C(=O)N2CCOCC2)c1	.	.	.	/	.	-97.4
CCn1c(-c2ccccc2F)nc2cc(NC(C)=O)cc(C(=O)N3CCCC3c3nccs3)c21 (centres undefined)	/	/	.	/	/	/
O=C(Nc1ccc2c(c1)oc1ccccc12)C1CC1	?	.	.	10µM	.	.
CC1(C)Cc2ccccc2C(Nn2cnnc2)=N1	.	.	/	.	.	.
O=C(Nc1ccccc1Cl)N1CCC2(CC1)Oc1ccccc1C(=O)N2Cc1ccc(F)cc1	.	.	?	/	/	.
CC[n+]1c(/C=C/C=C/c2ccc(N(C)C)cc2)sc2ccccc21	1.8µM	?	?	2.8µM	.	-110
CC(=O)c1ccc(N2CCN(S(=O)(=O)c3ccc4c(c3)CC(C)N4C(C)=O)CC2)cc1 (centres undefined)	?	?	?	6.3µM	.	.
CC(=O)N1CCc2c(sc3c2c(=O)n(-c2ccccc2)c(=O)n3Cc2cccc(C(F)(F)F)c2)C1	.	/	.	/	/	.
COc1ccc(CC(N)c2csc(NC(=O)c3cccc(OC(F)(F)F)c3)n2)cc1 (centres undefined)	/	/	.	/	/	.
Fc1ccc(C(Nc2ccccc2Cl)c2nnc(-c3ccccc3Cl)o2)cc1 (centres undefined)	?	.	.	/	/	.
CC1(C)Cc2ccccc2C2=NNC(=O)C2=N1	?	?	?	?	.	-101.6
O=C(NCCN1CCCCC1)c1ccc(Cn2c(SCc3ccccc3)nc3cccnc32)cc1	?	/	.	/	/	.
COc1cc(C(CCN2CCCC2)c2c(OC)cc(OC)c3c(C)cc(=O)oc23)cc(OC)c1OC (centres undefined)	/	/	.	10µM	.	.
COc1ccc(CCNc2nnc(Sc3nnnn3-c3ccccc3)s2)cc1OC	?	.	28µM	14µM	.	-98
CCOC(=O)c1sc(NC(=O)c2cc(-c3ccccc3C)nc3ccccc23)c(C#N)c1C	?	11µM	?	7.1µM	.	-105
Cc1ccc(NC(=O)c2sc3nc(C)nc(N4CCN(c5ccccn5)CC4)c3c2C)c(C)c1	11µM	.	.	.	.	?
Cc1cc(Cl)ccc1OCC(=O)O[C@@H](C)C(=O)N(C)C	.	/	/	/	/	/
NS(=O)(=O)c1ccc(CCNC(=O)CN2C(=O)COc3ccc(S(=O)(=O)N4CCCC4)cc32)cc1	/	/	.	.	/	.
COc1ccc(NC(=O)c2ccccc2SCc2ccccc2)cc1	/	/	.	/	/	-105.9
O=C(c1ccc(F)cc1)N1CC(=O)N2[C@H](CO)[C@H](c3ccc(Br)cc3)[C@@H]2C1	/	/	/	/	/	.
Cc1cccc(-n2c(=O)c3c(c4cc(C)ccc4n3C)n(CC(=O)NCCC3=CCCCC3)c2=O)c1	/	.	.	/	/	.
COC(=O)c1sc(NC(=O)c2oc3ccccc3c2C)nc1C	.	?	.	.	.	.
SMILES	MARV entry inh	LASV entry inh	FMDV antiviral	HCV inh	SARS PLpro yeast	HCMV antiviral
O=C(CC(C(=O)c1ccccc1)c1ccccc1)c1ccccc1 (centres undefined)	?	?	.	.	/	.
CC(=O)COc1cccc2ccc(/C=C/c3ccc(Br)s3)nc12	/	/	.	11µM	.	.
O=C(O)C1CCCCC1SC1=C([S+](=O)([O-])NC2CCCCC2)CCCC1 (centres undefined)	.	/	/	/	/	/
CCN(CC)S(=O)(=O)c1ccc2oc(C(=O)NCc3ccc(F)cc3)c(C)c2c1	?	5.8µM	?	?	.	?
CCc1nc(C)cn1S(=O)(=O)c1ccc(Cl)c(Cl)c1OC	?	.	?	/	/	-75
Cc1ccc2c(c1)nnn2C1CCN(S(=O)(=O)c2cccc(S(=O)(=O)N(C)C)c2)CC1	?	?	18µM	10µM	.	.
Cc1nn(Cc2ccccc2)c(C)c1NC(=O)CSc1nc2sc3c(c2c(=O)n1C)CCC3	.	.	?	22µM	/	/
CN(C)CCCN(C(=O)c1ccc2ccccc2c1)c1nc2cc3c(cc2s1)OCO3	?	.	.	?	.	-62
N=c1sc2ccccc2n1-c1ccccc1	.	.	.	?	.	.
